Values joined by “and” are separate entries in the source; they are usually repeats but may differ in a detail not shown here. Identical values can stand only once.
Test: qHTS profiling for inhibitors of Plasmodium falciparum (3D7) proliferation (AID 743322);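 note: infected erythrocytes exposed to compound for 72 h before lysis; 100% = DMSO vehicle wells and 0% = 0.29 µM artemisinin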
Conditions: P. falciparum 3D7 proliferation; at 28.7 µM (top of the series) unless noted
Text: Plasmodium falciparum is a virulent malarial parasite that kills 1-2 million people worldwide each year. Transmitted by mosquitoes, the sporozoite form of the parasite enters the blood stream to infect hepatocytes, where they become merozoites that infect red blood cells (erythrocytes). Within erythrocytes, merozoites begin a […] cycle of growth and division, after which the parasite is released to infect new red blood cells. Gametocytes, which form within erythrocytes as well, circulate in the bloodstream and are ingested by the mosquito, thereby completing the life cycle. To profile malarial isolates for differential chemical responses and to identify inhibitors of malarial growth, an assay that measures P. falciparum growth and replication within erythrocytes was employed. This assay uses a DNA binding fluorescent dye (SYBR Green) to detect parasite DNA following cell lysis. Because mature erythrocytes lack DNA, only Plasmodium-derived DNA is detected.
The SYBR Green viability assay was adapted from a method described previously (Plouffe et al., 2008). For screening 3 ul culture medium was dispensed into 1536 well black clear bottom plates (Aurora Biotechnologies) using a Multidrop Combi (Thermo Fisher Scientific Inc.), 23 nL compounds in DMSO were added by a pin tool (Kalypsys), and 5 ul of erythrocytes infected with P. falciparum (0.3% parasitemia, 2.5% hematocrit final concentration) were added. The plates were incubated at 37 C in a humidified incubator in 5% CO2 for 72 h, and 2 ul lysis buffer (20 mM Tris HCl, 10 mM EDTA, 0.16% saponin, 1.6% triton X, 10X SYBR Green I supplied as 10,000X […] by Invitrogen) was added to each well. The plates were mixed for 25 sec with gentle shaking and incubated overnight at room temperature in the dark. The following morning, fluorescence intensity at 485(14) nm excitation and 535(25) nm emission wavelengths was measured on an EnVision (Perkin Elmer) plate reader. Plate reads were normalized relative to the control inhibitor (0.29 uM artemisinin) and vehicle (DMSO) wells present on each plate and then corrected by an algorithm using vehicle-only control plates at the beginning and end of the compound plate stack.

Question: For `Nc1nc(Cl)nc2c1ncn2[C@H]1C[C@H](O)[C@@H](CO)O1`, which remaining parasite growth % (stronger effect = lower value) is on record?
Answer: 83.8% [at 57.5 µM]

Question: For `COc1cc2c(N3CCN(C(=O)Nc4ccc(OC(C)C)cc4)CC3)ncnc2cc1OCCCN1CCCCC1`, which remaining parasite growth % (stronger effect = lower value) is on record?
Answer: -0.248%

Question: For `Cc1cccc(C#Cc2ccccc2)n1`, which remaining parasite growth % (stronger effect = lower value) is on record?
Answer: 106%

Question: Which remaining parasite growth % (stronger effect = lower value) does the source give for `Cc1ccc(NC(=O)c2ccc(CN3CCN(C)CC3)cc2)cc1Nc1nccc(-c2cccnc2)n1` here?
Answer: 1.04%

Question: For `Cc1cc(C2CCCCC2)n(O)c(=O)c1`, which remaining parasite growth % (stronger effect = lower value) is on record?
Answer: -0.4%

Question: For `Cc1nc(Nc2ncc(C(=O)Nc3c(C)cccc3Cl)s2)cc(N2CCN(CCO)CC2)n1`, which remaining parasite growth % (stronger effect = lower value) is on record?
Answer: 71.9%

Question: With `S=c1nc[nH]c2nc[nH]c12` as the compound, how does the remaining parasite growth % (stronger effect = lower value) read?
Answer: 58.5% [at 57.5 µM]

Question: For `Nc1cccc2c1CN(C1CCC(=O)NC1=O)C2=O` (centres undefined), which remaining parasite growth % (stronger effect = lower value) is on record?
Answer: 98.3% [at 57.5 µM] and 94.5% [at 57.5 µM]

Question: With `Cc1cccc(-c2[nH]ncc2-c2ccc3ncccc3n2)n1` as the compound, how does the remaining parasite growth % (stronger effect = lower value) read?
Answer: 92.9% [at 57.5 µM]

Question: For `CCCCN(CCCC)CCC(O)c1cc2c(Cl)cc(Cl)cc2c2cc(C(F)(F)F)ccc12` (centres undefined), which remaining parasite growth % (stronger effect = lower value) is on record?
Answer: -0.286% [at 9.63 µM]

Question: For `C[C@@H](N)C1CCC(C(=O)Nc2ccncc2)CC1` (some centres undefined), which remaining parasite growth % (stronger effect = lower value) is on record?
Answer: 103%

Question: Which remaining parasite growth % (stronger effect = lower value) does the source give for `Cc1cccc(C)c1OCC(=O)N[C@@H](Cc1ccccc1)[C@@H](O)C[C@H](Cc1ccccc1)NC(=O)[C@H](C(C)C)N1CCCNC1=O` here?
Answer: -1.44%

Question: With `CCOC(=O)C1=C(O)C(=O)N(Cc2ccccc2)C1` as the compound, how does the remaining parasite growth % (stronger effect = lower value) read?
Answer: 34%

Question: With `NC(=NCc1ccccc1)NC(=O)c1nc(Cl)c(N)nc1N` as the compound, how does the remaining parasite growth % (stronger effect = lower value) read?
Answer: -0.258% [at 18.4 µM]

Question: Which remaining parasite growth % (stronger effect = lower value) does the source give for `CN(C)c1ccc2nc3ccc(=[N+](C)C)cc-3sc2c1` here?
Answer: 1.85% [at 57.5 µM]

Question: For `CC(C)c1ccc2c(c1)c(SC(C)(C)C)c(CC(C)(C)C(=O)O)n2Cc1ccc(Cl)cc1`, which remaining parasite growth % (stronger effect = lower value) is on record?
Answer: 39.7%

Question: Which remaining parasite growth % (stronger effect = lower value) does the source give for `CCN(CC)C(=S)SSC(=S)N(CC)CC` here?
Answer: 99.1%

Question: With `CCOC(=O)C(C)Oc1cccc2c(=O)n(CC(=O)Nc3ccc4c(c3)OCCO4)ccc12` (centres undefined) as the compound, how does the remaining parasite growth % (stronger effect = lower value) read?
Answer: 115%

Question: Which remaining parasite growth % (stronger effect = lower value) does the source give for `O=c1cc(N2CCOCC2)oc2c(-c3ccccc3)cccc12` here?
Answer: 105%

Question: With `CC(C)C[C@H](NC(=O)[C@H](Cc1ccccc1)NC(=O)c1cnccn1)B(O)O` as the compound, how does the remaining parasite growth % (stronger effect = lower value) read?
Answer: -0.334%

Question: Which remaining parasite growth % (stronger effect = lower value) does the source give for `CCc1nc(N)nc(N)c1-c1ccc(Cl)cc1` here?
Answer: -1.1%

Question: Which remaining parasite growth % (stronger effect = lower value) does the source give for `CCN(CCO)CCCC(C)Nc1ccnc2cc(Cl)ccc12` (centres undefined) here?
Answer: 0.834% and 0.742%

Question: With `COc1cc(Nc2c(C#N)cnc3cc(OCCCN4CCN(C)CC4)c(OC)cc23)c(Cl)cc1Cl` as the compound, how does the remaining parasite growth % (stronger effect = lower value) read?
Answer: -0.245%

Question: Which remaining parasite growth % (stronger effect = lower value) does the source give for `CCN(CC)CCOc1ccc(Nc2ncc3cc(-c4c(Cl)cccc4Cl)c(=O)n(C)c3n2)cc1` here?
Answer: 0.673%

From PubChem BioAssay (NCATS)
